Here are results for eight compounds from PubChem BioAssay (NCI).

SMILES strings stand for the structures. About 83,000 compounds went through this panel and 20% of them were active in at least one assay; those are over-represented in the sample as a whole.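 Testing used 96-well plates and a 48-hour single-concentration exposure. Example: -40 means 40% of the starting cells died.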 Unmarked numbers belong to inactive results. Activity calls are given as the source filed them. How the source made its calls: active means growth percent below 10; inactive means the rest.

Some test systems named below: DU-145 prostate; K-562 leukemia; MDA-MB-231 breast; RXF 393 renal; SF-268 CNS; SF-295 CNS; SF-539 CNS; UACC-257 melanoma; M14 melanoma; HCT-15 colon; HT29 colon; SNB-75 CNS; SNB-19 CNS; U251 CNS; PC-3 prostate; UACC-62 melanoma; SK-MEL-28 melanoma; MALME-3M melanoma; LOX IMVI melanoma; SK-MEL-5 melanoma.
What all share (assay): NCI-60 one-dose screen, 48 h (100 = growth as untreated, 0 = no growth, -100 = all killed)
Conditions in all cases: 10 µM unless noted

As for `OCCNc1nccc(N2CCN(c3ccnc4cc(Cl)ccc34)CC2)n1`, the growth with DU-145 prostate is 98.8%; in the test on K-562 leukemia it was 24.2%; in the test with MDA-MB-231 breast, 54.9%; with RXF 393 renal, 77.1%; in the test with SF-268 CNS it was 82.7%; with SF-295 CNS, 58%. The growth in the test on SF-539 CNS was 79.6%; in the test with UACC-257 melanoma, 84%; with M14 melanoma, 68.7%; with HCT-15 colon, 51.3%; in the test on HT29 colon it was 45.7%; in the test with SNB-75 CNS, 71.3%. Moreover, the growth in the test on SNB-19 CNS was 88.9%; with U251 CNS it was 86%; in the test on PC-3 prostate, 72.2%; in the test with UACC-62 melanoma it was 71.4%; with SK-MEL-28 melanoma, 94%.
For the compound `CN1CCN(c2nc(NCCCCNc3ccnc4cc(Cl)ccc34)c3ccccc3n2)CC1`, the growth is 75.7% in the test on DU-145 prostate; -53.5% (active) in the test with MALME-3M melanoma; -5.35% (active) in the test on MDA-MB-231 breast; 9.29% (active) in the test with RXF 393 renal; 64.9% in the test with SF-268 CNS; 80% in the test on SF-295 CNS. Besides, the growth was -73.7% (active) with SF-539 CNS; -32.4% (active) in the test on UACC-257 melanoma; -75.9% (active) with M14 melanoma; 37.4% in the test with HCT-15 colon; 4.42% (active) with HT29 colon; 76.9% with SNB-75 CNS. Further, the growth with SNB-19 CNS was 53.5%; in the test on U251 CNS, 2.52% (active); in the test with PC-3 prostate, 66.3%; in the test on UACC-62 melanoma, 63.9%; with LOX IMVI melanoma, 2.66% (active); in the test on SK-MEL-28 melanoma it was -0.901% (active).
As to `Clc1ccc2c(NCCCNc3nc(-n4ccnc4)nc4ccccc34)ccnc2c1`, the growth was 94.8% with DU-145 prostate; 102% with MALME-3M melanoma; 83.2% with MDA-MB-231 breast; 81% in the test with RXF 393 renal; 89% in the test on SF-268 CNS; 89.6% in the test on SF-295 CNS. For the same compound, the growth in the test on SF-539 CNS was 76.1%; in the test on UACC-257 melanoma, 94.2%; in the test with M14 melanoma, 95.1%; in the test on HCT-15 colon, 87%; with HT29 colon, 75.1%; in the test on SNB-75 CNS, 71.1%. Besides, the growth is 92.1% in the test with SNB-19 CNS; 83.5% in the test on U251 CNS; 73.3% in the test on PC-3 prostate; 94.3% in the test with UACC-62 melanoma; 82.1% with LOX IMVI melanoma; 93.1% with SK-MEL-28 melanoma.
Consider `CCOc1nc(-c2ccccc2)cc2c(O)c(C(=O)N/N=C/c3ccc(O)cc3O)[nH]c(=O)c12`, for which the growth was 23.4% with DU-145 prostate; 31.5% in the test on K-562 leukemia; 43.2% in the test with MDA-MB-231 breast; -35.2% (active) in the test with RXF 393 renal; 16.3% with SF-268 CNS; 19.3% with SF-295 CNS. The growth is 16% in the test with SF-539 CNS; -29.1% (active) with UACC-257 melanoma; 21.5% in the test with M14 melanoma; 23.9% in the test on HCT-15 colon; 48.3% in the test on HT29 colon; 59.6% with SNB-75 CNS. Besides, the growth in the test on SNB-19 CNS is 43.2%; in the test with U251 CNS it was 21.2%; in the test with SK-MEL-5 melanoma, 21.9%; in the test with UACC-62 melanoma, 9.73% (active); in the test on LOX IMVI melanoma, -0.51% (active); in the test on SK-MEL-28 melanoma, 60%.
In the case of `O=C(Cn1cccc(Nc2ccccc2)c1=O)Nc1ccccc1`, the growth in the test with DU-145 prostate is 111%; with K-562 leukemia it was 108%; in the test on MDA-MB-231 breast it was 108%; with RXF 393 renal, 100%; in the test with SF-268 CNS, 107%; with SF-295 CNS it was 106%. For the same compound, the growth was 97.1% in the test with SF-539 CNS; 99.6% with UACC-257 melanoma; 102% in the test on M14 melanoma; 101% in the test with HCT-15 colon; 106% with HT29 colon; 84.9% in the test on SNB-75 CNS. Further, the growth is 97.1% in the test on SNB-19 CNS; 97.8% in the test with U251 CNS; 97.3% with PC-3 prostate; 93.6% in the test on UACC-62 melanoma; 104% in the test with SK-MEL-28 melanoma.
As for `COc1ccc(N=Nc2nccs2)c(O)c1`, the growth in the test on DU-145 prostate was 51.3%; in the test with MALME-3M melanoma, 92.1%; with MDA-MB-231 breast, 35.8%; in the test with RXF 393 renal, 52.7%; in the test with SF-268 CNS, 26.4%; in the test on SF-295 CNS, 95%. The growth in the test with SF-539 CNS was 40.2%; with UACC-257 melanoma, 85.3%; in the test on M14 melanoma, 59.6%; in the test with HCT-15 colon, 25.4%; in the test on HT29 colon, 40.2%; in the test on SNB-75 CNS, 81.9%. Also, the growth in the test with SNB-19 CNS is 51.4%; in the test on U251 CNS it was 27.8%; in the test with PC-3 prostate, 42.1%; in the test on UACC-62 melanoma, 36.8%; in the test on LOX IMVI melanoma, 11.5%; with SK-MEL-28 melanoma, 81.4%.
As to `CC1=C(O)C(=O)C(C(C#N)(C#N)C(C#N)C#N)C1` (configuration not stated), the growth with DU-145 prostate was 94.7%; in the test with MALME-3M melanoma it was 113%; in the test on MDA-MB-231 breast it was 124%; in the test on RXF 393 renal, 110%; with SF-268 CNS, 84.4%; in the test on SF-295 CNS, 101%. Besides, the growth in the test on SF-539 CNS is 104%; in the test with UACC-257 melanoma it was 105%; with M14 melanoma, 101%; in the test on HCT-15 colon, 98.9%; in the test on HT29 colon, 111%; in the test on SNB-75 CNS, 81.5%. The growth in the test with SNB-19 CNS is 108%; with U251 CNS, 113%; with PC-3 prostate, 106%; in the test on UACC-62 melanoma it was 97.6%; in the test on LOX IMVI melanoma, 96.5%; with SK-MEL-28 melanoma, 114%.
Turning to `N#Cc1c(N)n(CCNC(=O)c2ccccc2)c2nc3ccccc3nc12`, the growth in the test with DU-145 prostate is 134%; in the test on K-562 leukemia it was 87.8%; in the test with MALME-3M melanoma, 120%; in the test on MDA-MB-231 breast it was 112%; in the test with SF-268 CNS, 106%; with SF-295 CNS, 121%. For the same compound, the growth was 121% in the test on SF-539 CNS; 97.9% in the test with UACC-257 melanoma; 112% in the test with M14 melanoma; 111% in the test on HCT-15 colon; 104% with HT29 colon; 116% with SNB-75 CNS. Moreover, the growth with SNB-19 CNS is 119%; in the test with U251 CNS, 115%; with SK-MEL-5 melanoma, 132%; with UACC-62 melanoma it was 103%; in the test with LOX IMVI melanoma it was 113%; with SK-MEL-28 melanoma, 123%.
